Experimental data taken from PubChem BioAssay AID1159580 (chemical genetic matrix, 2015).
Values joined by “and” are separate entries in the source; they are usually repeats but may differ in a detail not shown here. Equal entries are not always repeated. Screen size: about 5,500 compounds; about 2,000 (36%) were called active. Another 18% or so got no clear call; they are omitted. Rule as the data show it: active = normalized growth mostly below about 0.91 (no sharp cut-off); inconclusive = no clear call, values can overlap the other calls; inactive = mostly above about 0.92. This is one part of the list.

Test: chemical genetic growth profiling, strain panel (AID 1159580);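 also: tested at 20 µM; growth read once vehicle control cultures reached saturation at 30 °C; 1 = growth at the plate median or of vehicle wells; lower values mean less growth of the strain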
Conditions: S. cerevisiae deletion strains, growth OD

Measured: normalized growth

CC(=O)O[C@]1(C)CC[C@@]23CC1C(C)(C)[C@@H]2CC[C@H]3C
inactive: locus YAL013W, strain DEP1, stronger effect = lower value 1 | locus YAL021C, strain ccr4, stronger effect = lower value 0.985 | locus YAL026C, strain drs2, stronger effect = lower value 0.979 | locus YAL030W, strain snc1, stronger effect = lower value 0.98 | locus YBL061C, strain skt5, stronger effect = lower value 0.967 | locus YBR009C, strain hhf1, stronger effect = lower value 0.968 | locus YBR021W, strain FUR4, stronger effect = lower value 0.954 | locus YBR023C, strain chs3, stronger effect = lower value 0.961 | locus YBR171W, strain sec66, stronger effect = lower value 0.969 | locus YBR229C, strain ROT2, stronger effect = lower value 1 | locus YBR231C, strain swc5, stronger effect = lower value 0.998 | locus YBR279W, strain paf1, stronger effect = lower value 0.979 | locus YCL011C, strain gbp2, stronger effect = lower value 0.975 | locus YCL016C, strain dcc1, stronger effect = lower value 0.976 | locus YCL029C, strain bik1, stronger effect = lower value 1.03 | locus YCL061C, strain MRC1, stronger effect = lower value 0.985 | locus YCL069W, strain vba3, stronger effect = lower value 0.976 | locus YCR088W, strain abp1, stronger effect = lower value 0.978 | locus YDL005C, strain med2, stronger effect = lower value 0.967 | locus YDL035C, strain GPR1, stronger effect = lower value 0.964 | locus YDL040C, strain nat1, stronger effect = lower value 0.972 | locus YDL074C, strain BRE1, stronger effect = lower value 0.958 | locus YDL101C, strain DUN1, stronger effect = lower value 0.981 | locus YDL185W, strain tfp1, stronger effect = lower value 1.02 | locus YDL192W, strain arf1, stronger effect = lower value 0.971 | locus YDR001C, strain nth1, stronger effect = lower value 0.977 | locus YDR069C, strain doa4, stronger effect = lower value 0.974 | locus YDR101C, strain arx1, stronger effect = lower value 1.02 | locus YDR137W, strain rgp1, stronger effect = lower value 0.944 | locus YDR159W, strain sac3, stronger effect = lower value 0.986 | locus YDR162C, strain NBP2, stronger effect = lower value 0.905 | locus YDR195W, strain ref2 0.995 | locus YDR297W, strain sur2, stronger effect = lower value 0.96 | locus YDR318W, strain mcm21, stronger effect = lower value 0.972 | locus YDR334W, strain swr1, stronger effect = lower value 0.974 | locus YDR335W, strain msn5, stronger effect = lower value 0.975 | locus YDR388W, stronger effect = lower value 1.01 | locus YDR392W, strain spt3, stronger effect = lower value 0.964 | locus YDR502C, strain sam2, stronger effect = lower value 0.979 | locus YEL003W, strain gim4, stronger effect = lower value 0.977 | locus YEL037C, strain rad23, stronger effect = lower value 0.975 | locus YEL061C, strain CIN8 (second series), stronger effect = lower value 0.981 | locus YEL061C, strain CIN8, stronger effect = lower value 0.996 | locus YER015W, strain faa2, stronger effect = lower value 0.974 | locus YER016W, strain bim1, stronger effect = lower value 0.966 | locus YER110C, stronger effect = lower value 1.02 | locus YER111C, strain swi4, stronger effect = lower value 0.967 | locus YER155C, strain BEM2 (second series), stronger effect = lower value 0.974 | locus YER155C, strain BEM2, stronger effect = lower value 0.95 | locus YER167W, strain BCK2, stronger effect = lower value 0.982 | locus YFR010W, strain ubp6, stronger effect = lower value 0.994 | locus YGL078C, strain dbp3, stronger effect = lower value 1.01 | locus YGL086W, strain mad1, stronger effect = lower value 1.02 | locus YGL167C, strain pmr1, stronger effect = lower value 0.977 | locus YGL173C, strain kem1, stronger effect = lower value 0.975 | locus YGL227W, strain vid30, stronger effect = lower value 0.969 | locus YGL240W, strain doc1, stronger effect = lower value 1.01 | locus YGL248W, strain PDE1, stronger effect = lower value 0.934 | locus YGL253W, strain hxk2, stronger effect = lower value 0.981 | locus YGR078C, strain PAC10, stronger effect = lower value 0.946 | locus YGR135W, strain pre9, stronger effect = lower value 0.985 | locus YGR252W, strain gcn5, stronger effect = lower value 0.867 | locus YHR013C, strain ard1, stronger effect = lower value 0.959 | locus YHR027C, strain rpn1, stronger effect = lower value 0.986 | locus YHR030C, strain SLT2, stronger effect = lower value 0.964 and 0.917 | locus YHR079C, strain IRE1 (second series), stronger effect = lower value 1.01 | locus YHR079C, strain IRE1, stronger effect = lower value 0.951 | locus YHR094C, strain hxt1, stronger effect = lower value 1.01 | locus YHR129C, strain ARP1, stronger effect = lower value 0.978 | locus YHR142W, strain chs7, stronger effect = lower value 0.967 | locus YHR200W, strain rpn10, stronger effect = lower value 1 | locus YIL066C, strain RNR3, stronger effect = lower value 0.973 | locus YIL073C, strain SPO22, stronger effect = lower value 0.923 | locus YIL125W, strain kgd1, stronger effect = lower value 1.01 | locus YIR030C, strain dcg1, stronger effect = lower value 0.997 | locus YJL092W, strain hpr5, stronger effect = lower value 0.983 | locus YJL095W, strain BCK1 (second series), stronger effect = lower value 0.981 | locus YJL095W, strain BCK1, stronger effect = lower value 0.84 and 0.968 | locus YJL115W, strain asf1, stronger effect = lower value 0.975 | locus YJL129C, strain trk1, stronger effect = lower value 0.981 | locus YJL134W, strain LCB3, stronger effect = lower value 1.01 | locus YJL154C, strain vps35, stronger effect = lower value 0.962 | locus YJL164C, strain tpk1, stronger effect = lower value 0.978 | locus YJL166W, strain qcr8, stronger effect = lower value 0.978 | locus YJL168C, strain set2, stronger effect = lower value 1.01 | locus YJL187C, strain SWE1 (second series), stronger effect = lower value 0.97 | locus YJR043C, strain POL32, stronger effect = lower value 0.995 | locus YJR066W, strain TOR1, stronger effect = lower value 0.958 | locus YJR075W, strain HOC1, stronger effect = lower value 0.956 | locus YKL009W, strain mrt4, stronger effect = lower value 1.08 | locus YKL068W, stronger effect = lower value 0.998 | locus YKL085W, strain MDH1 (second series), stronger effect = lower value 1 | locus YKL085W, strain MDH1, stronger effect = lower value 1 | locus YKL160W, strain elf1, stronger effect = lower value 0.968 | locus YKL190W, strain CNB1, stronger effect = lower value 1 | locus YKR001C, strain vps1, stronger effect = lower value 0.98 | locus YKR026C, strain gcn3, stronger effect = lower value 0.974 | locus YKR091W, strain srl3, stronger effect = lower value 0.974 | locus YLL001W, strain dnm1, stronger effect = lower value 0.978 | locus YLL026W, stronger effect = lower value 0.971 | locus YLL041C, strain sdh2, stronger effect = lower value 0.973 | locus YLR027C, strain aat2, stronger effect = lower value 0.964 | locus YLR039C, strain RIC1, stronger effect = lower value 0.853 | locus YLR058C, strain SHM2, stronger effect = lower value 0.974 | locus YLR102C, strain apc9, stronger effect = lower value 1.01 | locus YLR113W, strain HOG1, stronger effect = lower value 0.911 | locus YLR221C, strain rsa3, stronger effect = lower value 0.977 | locus YLR258W, strain gsy2, stronger effect = lower value 0.957 | locus YLR262C, strain YPT6 (second series), stronger effect = lower value 0.987 | locus YLR262C, strain YPT6, stronger effect = lower value 0.848 | locus YLR268W, strain sec22, stronger effect = lower value 1.03 | locus YLR320W, strain mms22, stronger effect = lower value 0.981 | locus YLR330W, strain CHS5, stronger effect = lower value 1 | locus YLR342W, strain FKS1 (second series), stronger effect = lower value 1 | locus YLR342W, strain FKS1, stronger effect = lower value 0.995 | locus YLR357W, strain rsc2, stronger effect = lower value 0.989 | locus YLR370C, strain arc18, stronger effect = lower value 0.976 | locus YLR371W, strain rom2, stronger effect = lower value 1.01 | locus YLR384C, strain iki3, stronger effect = lower value 0.977 | locus YLR418C, strain cdc73, stronger effect = lower value 0.864 | locus YML016C, strain PPZ1, stronger effect = lower value 1 | locus YML032C, strain rad52, stronger effect = lower value 0.965 | locus YML120C, strain ndi1, stronger effect = lower value 0.976 | locus YML124C, strain tub3, stronger effect = lower value 0.999 | locus YMR058W, strain fet3, stronger effect = lower value 0.968 | locus YMR078C, strain ctf18, stronger effect = lower value 1.01 | locus YMR125W, strain sto1, stronger effect = lower value 0.966 | locus YMR129W, stronger effect = lower value 0.973 | locus YMR205C, strain PFK2, stronger effect = lower value 0.933 | locus YMR223W, strain ubp8, stronger effect = lower value 0.959 | locus YMR231W, strain pep5, stronger effect = lower value 0.976 | locus YMR263W, strain SAP30, stronger effect = lower value 0.983 | locus YMR307W, strain GAS1, stronger effect = lower value 0.74 | locus YNL067W, strain RPL9B, stronger effect = lower value 0.969 | locus YNL071W, strain lat1, stronger effect = lower value 0.982 | locus YNL183C, strain NPR1, stronger effect = lower value 0.961 | locus YNL209W, strain ssb2, stronger effect = lower value 0.983 | locus YNL233W, strain BNI4, stronger effect = lower value 0.933 | locus YNL248C, strain rpa49, stronger effect = lower value 0.978 | locus YNL250W, strain rad50, stronger effect = lower value 1.01 | locus YNL271C, strain bni1, stronger effect = lower value 1.01 | locus YNL298W, strain CLA4, stronger effect = lower value 1.03 | locus YNL307C, strain MCK1, stronger effect = lower value 1.01 | locus YNL322C, strain KRE1 (second series), stronger effect = lower value 0.952 | locus YNR049C, strain mso1, stronger effect = lower value 0.995 | locus YNR052C, strain pop2, stronger effect = lower value 0.986 | locus YOL012C, strain htz1 0.829 | locus YOL147C, strain pex11, stronger effect = lower value 1 | locus YOR001W, strain rrp6, stronger effect = lower value 0.996 | locus YOR061W, strain CKA2, stronger effect = lower value 1 | locus YOR069W, strain VPS5, stronger effect = lower value 1 | locus YOR070C, strain gyp1, stronger effect = lower value 0.993 | locus YOR080W, strain dia2, stronger effect = lower value 0.967 | locus YOR083W, strain WHI5, stronger effect = lower value 0.979 | locus YOR106W, strain vam3, stronger effect = lower value 0.979 | locus YOR136W, strain idh2, stronger effect = lower value 1.02 | locus YOR144C, strain elg1, stronger effect = lower value 1.01 | locus YOR231W, strain MKK1, stronger effect = lower value 0.958 | locus YOR265W, strain rbl2, stronger effect = lower value 0.999 | locus YOR270C, strain vph1, stronger effect = lower value 0.897 | locus YOR290C, strain snf2, stronger effect = lower value 0.947 | locus YOR316C, strain cot1, stronger effect = lower value 1 | locus YPL051W, strain arl3, stronger effect = lower value 0.976 | locus YPL055C, strain LGE1, stronger effect = lower value 0.937 | locus YPL078C, strain atp4, stronger effect = lower value 0.999 | locus YPL106C, strain sse1, stronger effect = lower value 0.969 | locus YPL240C, strain hsp82, stronger effect = lower value 0.982 | locus YPL256C, strain CLN2, stronger effect = lower value 0.991 | locus YPR119W, strain clb2, stronger effect = lower value 1.01 | locus YPR141C, strain kar3, stronger effect = lower value 1 | locus YPR163C, strain tif3, stronger effect = lower value 1.02 | locus YPR167C, strain met16, stronger effect = lower value 0.98 | strain wtn01, stronger effect = lower value 1.04
active: locus YOR184W, strain ser1, stronger effect = lower value 0.846
